# Among all 4,100 compounds or so, about 1,600 (39%) were called active. Inconclusive results (about 25%) are left out. The list shows a part of the results. Unmarked numbers belong to inactive results. Calls come from the whole dose curve; as a rule, active = well fitted inhibition curve with a large enough effect; inconclusive = small, poorly fitted or top-dose-only effect; inactive = no such curve, though single readings can be large or run the other way.
# Test: qHTS Validation assay for Inhibitors of Plasmodium falciparum Dd2 growth in vitro; note: nearly all actives have a fitted effect of over 70% in size
# Details: P. falciparum Dd2 in RBCs, SYBR Green growth, 72 h; series mostly up to 28.7 µM; activity change, negative = inhibition: at the top concentration
# Source text: Malaria, a parasitic disease spread to humans through the bite of a Plasmodium infected Anopheles mosquito, continues to be a global health burden affecting millions of people, with an estimated 228 million cases and 405,000 deaths in 2018. Concerns about safety and limitations of current antimalarial treatments strongly emphasize the need to develop new therapeutic options. The scarce number of chemotypes and validated drug targets with efficacy against the liver stage, have hindered development of new antimalarials. To address this, a chemoprophylactic drug discovery effort was conducted through a combined phenotypic high-throughput asexual blood stage and liver stage screen, providing a robust foundation to identify liver-stage active lead chemotypes. Compounds were initially screened against Plasmodium falciparum Dd2 strain parasites using a in vitro SYBRGreen-1 based 72 hr proliferation assay to identify novel chemotypes to advance to liver stage assays. NIH/NCATS Early Translation Branch Assay Submitter (PI): Anton Simeonov Ph.D.
# […] Assay Protocol: PROTOCOL TABLE (as described by Inglese et al., 2007) SEQUENCE No. (e.g., 1, 2, 3, etc.); PARAMETER (e.g., Cells, Incubation, Reagent, etc.); VALUE; DESCRIPTION SEQUENCE, Parameter, Description 1; Reagent; 3 uL complete malaria growth medium, 1536 TC treated Black clear bottom plate 2; Controls; 23 nL positive control artesunate (300 nM final) to column 1; Neutral control DMSO to columns 2-4 3; Compound; 23 nL of compounds in dose response concentration (29 uM to 0.5 nM final) 4; Reagent; 5 uL malaria infected red blood cells (2.5% hematocrit final, 0.3% parasitemia 5; Time; 72 hours at 37C (5% O2, 5% CO2, 90% N2; 95% Rh) 6; Reagent; 2 uL lysis buffer/SYBRGreen-1, 25 sec shake immediately following dispense 7; Time; ~16 hours at 37C (5% O2, 5% CO2, 90% N2; 95% Rh) 8; Detector; EnVision (PerkinElmer) bottom read at 485/14nm excitation and 535/25 nm emission NOTES (numbers refer to sequence above): 1; Complete Malaria Growth Media: 1X RPMI-1640 w/L-glutamine, 5.5g/L Albumax II, 367 uM Hypoxanthine, 25 mM HEPES, 0.25% Sodium Bicarbonate, 35 uM Gentamicin sulfate 2; Controls were added using the Kalypsis Pintool (Wako USA) equipped with 1536 pinhead 3; Compounds were added in a 7-point, titration with a high final concentration of 29 uM by Pintool from seven inter-plate titrations of library plates and two DMSO control plates at the beginning and end (see Yasgar et al., 2008). 4; Red blood cells infected with Plasmodium falciparum Dd2 parasites were used. 6; Lysis buffer: 20 mM Tris-HCl, 10 mM EDTA, 0.16% Saponin, 1.6% Triton-X, 10X SYBR Green. REFERENCE: Inglese J, Shamu CE, Guy RK. 2007. Reporting data from high-throughput screening of small-molecule libraries. Nat Chem Biol. doi:10.1038/nchembio0807-438 Yasgar A, Shinn P, Jadhav A, Auld D, Michael S, Zheng W, Austin CP, Inglese J, Simeonov A. 2008. Compound Management for Quantitative High-Throughput Screening. J Lab Autom 13:79-89. doi:10.1016/j.jala.2007.12.004
# % is set by controls: 0 for no effect and ±100 for the full control effect; potency is the fitted concentration of half-maximal effect.
Structure (SMILES),"activity change, negative = inhibition",Potency
CCn1cnnc1-c1nn(C)c2c1CN(C(=O)CC(C)C)CC2,22.8%,–
CCCCN(CC)CCNC(=O)c1cc2c(-c3ccc(Cl)cc3)nn(C)c2s1,–,0.668 µM (active)
CC(=O)Nc1ccc(CN2C(=O)OC3(CCN(C(=O)C4CCC4)CC3)C2(C)c2ccccc2)cc1 (stereo unspecified),-21.2%,–
CCCc1cc(=O)oc2cc(C)cc(OC(C)C(=O)NCC(O)c3ccccc3)c12 (stereo unspecified),–,0.842 µM (active)
C[C@]1(CO)[C@H]2Cc3sc(NC(=O)C4CCCCC4)nc3[C@@H](CC(=O)NCc3cccnc3)[C@]2(C)CC[C@H]1O,-11.7%,–
CCOc1cc(C(=O)N2CCc3c([nH]c4ccccc34)C2c2ccccc2)cc(OCC)c1OCC (stereo unspecified),–,7.5 µM (active)
Cc1noc(-c2ccn3c(CNC(=O)c4ccccc4Cl)nnc3c2)n1,10.4%,–
Cc1ccc(CN2CCc3nc(C(=O)Nc4cccnc4)oc3CC2)cc1,-9.16% [at 43.1 µM],–
CCOc1ccc(CC(=O)N2CCC[C@H]2c2nc(-c3ccc(C)cc3)no2)cc1,22.8%,–
CC1=C(CC(=O)c2ccc(Cl)cc2)C(=O)c2ccccc2C1=O,–,0.211 µM (active)
CC(O)CNCCNCc1c(OCc2ccccc2)ccc2ccccc12 (stereo unspecified),–,8.41 µM (active)
COc1ccc(CCN(C)C(=O)CC(c2cccc(F)c2)c2cn(C)c3ccccc23)cc1OC (stereo unspecified),–,8.41 µM (active)
COC(=O)c1nn(-c2ccc3c(c2)CCN3C(C)=O)cc1O,45.4%,–
CN1CCNc2nc(COc3ccc(Oc4ccccc4)cc3)n(Cc3ccccc3)c2C1=O,-10.4%,–
COc1ccc(S(=O)(=O)N2CCc3cc(OC)c(OC)cc3C2)cc1,22.2%,–
O=C(Nc1ccc(Cl)cc1)Nc1nc(-c2ccccc2O)cs1,–,6.68 µM (active)
O[C@H]1CC[C@@H](Cc2cc(COc3ccccc3)on2)O[C@@H]1CNCc1cccc(Cl)c1,–,2.11 µM (active)
CC(=O)Nc1cccc(OCc2nnc(C(=O)N3CCC[C@@H]3C(c3ccccc3)c3ccccc3)n2-c2ccccc2)c1,–,10.6 µM (active)
CCOC(=O)c1c(CN(C)C)oc2cc(CN(C)C)c(O)c(CSc3ccccc3)c12,–,0.596 µM (active)
COc1cccc(CN2CCC3(CC2)Cc2ccccc2NC3=O)c1,-8.07%,–
COCCN1C(=O)CCC2(CNC(=O)CCc3nc4ccccc4[nH]3)CCCC=C12 (stereo unspecified),12.1%,–

Structure (SMILES),"activity change, negative = inhibition",Potency
COc1ccccc1CNC[C@@H]1C=C(C)[C@H](Cc2nc3c(C)cccc3[nH]2)C[C@H]1C(C)C,–,9.68 µM (active)
Cn1nc(-c2nncn2Cc2ccccc2)c2c1CCN(C(=O)c1[nH]nc3c1COc1ccccc1-3)C2,-14.9%,–
O=C(c1ccc2[nH]ncc2c1)N1CCOCC12CCN(CCCc1ccccc1)CC2,-9.68% [at 43.1 µM],–
CCCCn1cc(C(=O)c2cc(Br)ccc2O)cc(C#N)c1=O,–,13.3 µM (active)
CS(=O)(=O)c1ccc(-c2cnc([C@@H]3COCCN3Cc3ccccc3)[nH]2)cc1,-13.7% [at 43.1 µM],–
CCOC(=O)C1CCN(Cc2cc(Cl)c3ccccc3c2O)CC1,–,1.88 µM (active)
COc1ccc(-n2nc(C(=O)NCC(=O)N3CCN(c4ccccc4OC)CC3)c3ccccc3c2=O)cc1OC,–,6.68 µM (active)
O=C(Nc1ccc(Nc2ccncc2)cc1)c1ccc(Nc2ccnc3ccc([N+](=O)[O-])cc23)cc1[N+](=O)[O-],–,1.33 µM (active)
O=C1c2c(nc(CNCc3cccc(F)c3)n2Cc2ccccc2)NCCN1Cc1cccc(Cl)c1,-13.6%,–
CC(C)c1ccc(C2c3[nH]c4ccccc4c3C[C@H]3C(=O)N(c4ccccc4C(=O)N4CCC(C(=O)O)CC4)C(=O)N23)cc1 (stereo partly specified),–,6.68 µM (active)
Cn1cnc(C(=O)NCC(=O)N2CCCCCNC(=O)CC2c2ccccc2)c1 (stereo unspecified),4.59%,–
N#Cc1cc(C(=O)c2cc(Br)ccc2O)cn(C2CCCCC2)c1=O,–,0.668 µM (active)
O=C(NCCc1c[nH]c2ccccc12)[C@@H]1C[C@H]2C(=O)NCCCCCCN(C(=O)c3ccco3)[C@H]2C1,–,10.6 µM (active)
COc1cccc(CNC(=O)CSc2n[nH]c(-c3ccccc3Cl)n2)c1OC,16.8%,–
COc1ccc(N2CCN(C(=O)CSc3nc(-c4ccc(C(C)C)cc4)no3)CC2)cc1,–,0.531 µM (active)
c1ccc([C@H]2CN3CCSC3=N2)cc1,52.3%,–
CCOc1ccc(-c2cc3nc(C4CCN(C(=O)OC(C)(C)C)CC4)c(C(=O)Nc4ccc(C(=O)OC)cc4)cn3n2)cc1,–,4.73 µM (active)
Cc1cc(NC(=O)CSc2nc3c(c(=O)n2Cc2ccccc2)SC(C)C3)no1 (stereo unspecified),175%,–
CC1=C(C(=O)Nc2ccc(C)cc2C)C(c2ccc(Br)cc2)n2ncc(C(=O)Nc3cccc(C)c3)c2N1 (stereo unspecified),–,3.35 µM (active)
CNC(=O)c1cnc2c(c1)N(C(=O)Cc1ccc(C(C)C)cc1)CCC2,23.4% [at 43.1 µM],–
O=C(N[C@H]1CCOC[C@H]1C1CCOCC1)c1ccccc1-c1ccccc1,46.3%,–

Structure (SMILES),"activity change, negative = inhibition",Potency
CCN1C(=O)C2(CCN(S(=O)(=O)c3ccc(Cl)cc3C)CC2)c2ccccc21,–,5.31 µM (active)
CCS(=O)(=O)c1ccc2oc(Nc3cc(C)cc(C)c3)nc2c1,-17.2%,–
COc1ccc(NC(=O)c2cc3n(n2)CC(c2ccc(Cl)cc2)OC3)cc1Cl (stereo unspecified),20.3%,–
Cc1ccc(C(=O)NCc2nnc3c(-c4nc(C(C)C)no4)cccn23)cc1,-1.73%,–
CN1CCN(C(=O)C(C)(C)Oc2nn(Cc3cccc(Cl)c3)c3ccccc23)CC1,–,7.69 µM (active)
CCC(C)c1ccc(N(C(=O)c2ccco2)C(C(=O)NC2CCCC2)c2cccnc2)cc1 (stereo unspecified),–,6.68 µM (active)
COc1cc(C(=O)Nc2ccccc2OCc2cc(=O)n3cc(C)sc3n2)cc(OC)c1OC,29.8%,–
O=C(NCc1ccncc1)[C@@H]1C[C@@H](c2ccc(F)cc2)N(Cc2ccccc2)C1,-28.6% [at 43.1 µM],–
Cc1ccc(NC(=O)N2CCC(N3C(=O)C4(CCCCC4)C3c3ccncc3)CC2)cc1C (stereo unspecified),–,7.5 µM (active)
COc1cccc(-c2cc3c(=O)n(CCNC(=O)COc4ccc(F)cc4)ccn3n2)c1,10.4%,–
O=C(c1ccc(F)c(F)c1)N1CCC2(CC1)N(c1ccccc1)C(=O)CS2(=O)=O,8.69%,–
Cc1ccc2c(n1)N(C)[C@H](CO)CCN(Cc1ccc(C(F)(F)F)cc1)C2,–,15.3 µM (active)
O=C(CC1CCCN(c2cnn(CC3CC3)c(=O)c2)C1)NCc1ccccc1 (stereo unspecified),8.87%,–
CCc1nc2ccc(C(=O)NCc3ccccc3C)cc2nc1CC,6.91%,–
Oc1ccc(-c2nc(C3CC3)nc3c2CN(CC2CCCCC2)CC3)cc1,–,6.68 µM (active)
COc1ccc(NC(=O)c2ccc3c(c2)NC(C)(COCC2CC2)CO3)cn1 (stereo unspecified),41.9% [at 43.1 µM],–
CCOc1ccc(-c2cc3c(=O)n(CCNC(=O)c4ccccc4OC)ccn3n2)cc1,-7.19%,–
CCN(CC)CCn1c(=N)n(CC(O)COc2ccccc2C)c2ccccc21 (stereo unspecified),–,3.35 µM (active)
CCOC(=O)c1c[nH]c2c(C)cc(C)cc2c1=O,–,4.22 µM (active)

# From PubChem BioAssay AID1347416 (National Center for Advancing Translational Sciences (NCATS), 2020)
